Assay results from PubChem BioAssay AID1159580 (chemical genetic matrix, 2015).
The whole screen tested about 5,500 compounds, of which about 2,000 (36%) were called active. Not shown: some 18% with an inconclusive outcome. Cut-off read from the data, not from the text of the source: active = normalized growth mostly below about 0.91 (no sharp cut-off); inconclusive = no clear call, values can overlap the other calls; inactive = mostly above about 0.92. This is one part of the list.

Assay: chemical genetic growth profiling, strain panel (AID 1159580);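 note: tested at 20 µM; growth read once vehicle control cultures reached saturation at 30 °C; 1 = growth at the plate median or of vehicle wells; lower values mean less growth of the strain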
Conditions: growth OD

Measured: normalized growth

C=C1c2c(Cl)ccc(O)c2C(O)=C2C(=O)[C@]3(O)C(O)=C(C(N)=O)C(=O)[C@@H](N(C)C)[C@@H]3[C@@H](O)[C@H]12
active: S. cerevisiae deletion strains, locus YLR268W, strain sec22, active compounds read low 0.866 | S. cerevisiae deletion strains, locus YMR058W, strain fet3, active compounds read low 0.841 | S. cerevisiae deletion strains, locus YNL209W, strain ssb2, active compounds read low 0.924
inactive: S. cerevisiae deletion strains, locus YJR075W, strain HOC1, active compounds read low 0.96 | S. cerevisiae deletion strains, locus YKL009W, strain mrt4, active compounds read low 1 | S. cerevisiae deletion strains, locus YKL068W, active compounds read low 0.989 | S. cerevisiae deletion strains, locus YKL085W, strain MDH1 (second series), active compounds read low 0.971 | S. cerevisiae deletion strains, locus YKL085W, strain MDH1, active compounds read low 0.971 | S. cerevisiae deletion strains, locus YKL160W, strain elf1, active compounds read low 0.999 | S. cerevisiae deletion strains, locus YKL190W, strain CNB1, active compounds read low 0.979 | S. cerevisiae deletion strains, locus YKR001C, strain vps1, active compounds read low 0.917 | S. cerevisiae deletion strains, locus YKR026C, strain gcn3, active compounds read low 0.983 | S. cerevisiae deletion strains, locus YKR091W, strain srl3, active compounds read low 0.973 | S. cerevisiae deletion strains, locus YLL001W, strain dnm1, active compounds read low 1.01 | S. cerevisiae deletion strains, locus YLL026W, active compounds read low 0.996 | S. cerevisiae deletion strains, locus YLL041C, strain sdh2, active compounds read low 0.985 | S. cerevisiae deletion strains, locus YLR027C, strain aat2, active compounds read low 1 | S. cerevisiae deletion strains, locus YLR039C, strain RIC1, active compounds read low 0.968 | S. cerevisiae deletion strains, locus YLR058C, strain SHM2, active compounds read low 0.937 | S. cerevisiae deletion strains, locus YLR102C, strain apc9, active compounds read low 0.986 | S. cerevisiae deletion strains, locus YLR113W, strain HOG1, active compounds read low 1.01 | S. cerevisiae deletion strains, locus YLR221C, strain rsa3, active compounds read low 0.935 | S. cerevisiae deletion strains, locus YLR258W, strain gsy2, active compounds read low 0.948 | S. cerevisiae deletion strains, locus YLR262C, strain YPT6 (second series), active compounds read low 0.974 | S. cerevisiae deletion strains, locus YLR262C, strain YPT6, active compounds read low 0.997 | S. cerevisiae deletion strains, locus YLR320W, strain mms22, active compounds read low 0.926 | S. cerevisiae deletion strains, locus YLR330W, strain CHS5, active compounds read low 0.981 | S. cerevisiae deletion strains, locus YLR342W, strain FKS1 (second series), active compounds read low 0.875 | S. cerevisiae deletion strains, locus YLR342W, strain FKS1, active compounds read low 0.965 | S. cerevisiae deletion strains, locus YLR357W, strain rsc2, active compounds read low 0.895 | S. cerevisiae deletion strains, locus YLR370C, strain arc18, active compounds read low 0.988 | S. cerevisiae deletion strains, locus YLR371W, strain rom2, active compounds read low 0.987 | S. cerevisiae deletion strains, locus YLR384C, strain iki3, active compounds read low 0.988 | S. cerevisiae deletion strains, locus YLR418C, strain cdc73, active compounds read low 0.899 | S. cerevisiae deletion strains, locus YML016C, strain PPZ1, active compounds read low 0.968 | S. cerevisiae deletion strains, locus YML032C, strain rad52, active compounds read low 0.937 | S. cerevisiae deletion strains, locus YML120C, strain ndi1, active compounds read low 0.993 | S. cerevisiae deletion strains, locus YML124C, strain tub3, active compounds read low 0.977 | S. cerevisiae deletion strains, locus YMR078C, strain ctf18, active compounds read low 0.983 | S. cerevisiae deletion strains, locus YMR125W, strain sto1, active compounds read low 0.954 | S. cerevisiae deletion strains, locus YMR129W, active compounds read low 0.981 | S. cerevisiae deletion strains, locus YMR205C, strain PFK2, active compounds read low 0.998 | S. cerevisiae deletion strains, locus YMR223W, strain ubp8, active compounds read low 0.969 | S. cerevisiae deletion strains, locus YMR231W, strain pep5, active compounds read low 0.987 | S. cerevisiae deletion strains, locus YMR263W, strain SAP30, active compounds read low 0.957 | S. cerevisiae deletion strains, locus YMR307W, strain GAS1, active compounds read low 0.887 | S. cerevisiae deletion strains, locus YNL067W, strain RPL9B, active compounds read low 0.93 | S. cerevisiae deletion strains, locus YNL071W, strain lat1, active compounds read low 0.96 | S. cerevisiae deletion strains, locus YNL128W, strain TEP1, active compounds read low 0.936 | S. cerevisiae deletion strains, locus YNL153C, strain GIM3, active compounds read low 0.897 | S. cerevisiae deletion strains, locus YNL183C, strain NPR1, active compounds read low 0.947 | S. cerevisiae deletion strains, locus YNL233W, strain BNI4, active compounds read low 0.919 | S. cerevisiae deletion strains, locus YNL248C, strain rpa49, active compounds read low 0.921 | S. cerevisiae deletion strains, locus YNL250W, strain rad50, active compounds read low 0.96 | S. cerevisiae deletion strains, locus YNL271C, strain bni1, active compounds read low 0.961 | S. cerevisiae deletion strains, locus YNL298W, strain CLA4, active compounds read low 1 | S. cerevisiae deletion strains, locus YNL307C, strain MCK1, active compounds read low 0.965 | S. cerevisiae deletion strains, locus YNL322C, strain KRE1 (second series), active compounds read low 0.958 | S. cerevisiae deletion strains, locus YNL322C, strain KRE1, active compounds read low 0.985 | S. cerevisiae deletion strains, locus YNR049C, strain mso1, active compounds read low 0.971 | S. cerevisiae deletion strains, locus YNR052C, strain pop2, active compounds read low 0.99 | S. cerevisiae deletion strains, locus YOL006C, strain TOP1, active compounds read low 0.839 | S. cerevisiae deletion strains, locus YOL012C, strain htz1 0.807 | S. cerevisiae deletion strains, locus YOL147C, strain pex11, active compounds read low 0.975 | S. cerevisiae deletion strains, locus YOR001W, strain rrp6, active compounds read low 0.997 | S. cerevisiae deletion strains, locus YOR061W, strain CKA2, active compounds read low 0.973 | S. cerevisiae deletion strains, locus YOR069W, strain VPS5, active compounds read low 0.974 | S. cerevisiae deletion strains, locus YOR070C, strain gyp1, active compounds read low 0.951 | S. cerevisiae deletion strains, locus YOR080W, strain dia2, active compounds read low 0.988 | S. cerevisiae deletion strains, locus YOR083W, strain WHI5, active compounds read low 0.96 | S. cerevisiae deletion strains, locus YOR106W, strain vam3, active compounds read low 0.974 | S. cerevisiae deletion strains, locus YOR136W, strain idh2, active compounds read low 0.997 | S. cerevisiae deletion strains, locus YOR144C, strain elg1, active compounds read low 0.984 | S. cerevisiae deletion strains, locus YOR184W, strain ser1, active compounds read low 0.978 | S. cerevisiae deletion strains, locus YOR231W, strain MKK1, active compounds read low 0.972 | S. cerevisiae deletion strains, locus YOR265W, strain rbl2, active compounds read low 0.974 | S. cerevisiae deletion strains, locus YOR270C, strain vph1, active compounds read low 0.97 | S. cerevisiae deletion strains, locus YOR290C, strain snf2, active compounds read low 0.916 | S. cerevisiae deletion strains, locus YOR316C, strain cot1, active compounds read low 0.992 | S. cerevisiae deletion strains, locus YPL051W, strain arl3, active compounds read low 0.973 | S. cerevisiae deletion strains, locus YPL055C, strain LGE1, active compounds read low 0.94 | S. cerevisiae deletion strains, locus YPL078C, strain atp4, active compounds read low 1.02 | S. cerevisiae deletion strains, locus YPL106C, strain sse1, active compounds read low 0.898 | S. cerevisiae deletion strains, locus YPL240C, strain hsp82, active compounds read low 1 | S. cerevisiae deletion strains, locus YPL241C, strain CIN2, active compounds read low 0.978 | S. cerevisiae deletion strains, locus YPL256C, strain CLN2, active compounds read low 1.01 | S. cerevisiae deletion strains, locus YPR119W, strain clb2, active compounds read low 0.985 | S. cerevisiae deletion strains, locus YPR141C, strain kar3, active compounds read low 0.979 | S. cerevisiae deletion strains, locus YPR163C, strain tif3, active compounds read low 0.958 | S. cerevisiae deletion strains, locus YPR167C, strain met16, active compounds read low 0.977 | S. cerevisiae deletion strains, strain wtn01, active compounds read low 0.934 | S. cerevisiae strains, strain wild type, active compounds read low 0.95
